Screens: PubChem, National Center for Advancing Translational Sciences (NCATS)
D2 PAM-1: positive allosteric modulators of human D2 dopamine receptor; P14416; HEK293 T-REx D2, calcium flux, EC20 dopamine potentiation; potentiation, % at 10 µM; 340,000 compounds, 0.34% hits;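 active = potentiation over 3 SD above the plate norm, cut at about 30% in these data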; also: 0% is about no effect
Target sequence (P14416 whole entry, looked up): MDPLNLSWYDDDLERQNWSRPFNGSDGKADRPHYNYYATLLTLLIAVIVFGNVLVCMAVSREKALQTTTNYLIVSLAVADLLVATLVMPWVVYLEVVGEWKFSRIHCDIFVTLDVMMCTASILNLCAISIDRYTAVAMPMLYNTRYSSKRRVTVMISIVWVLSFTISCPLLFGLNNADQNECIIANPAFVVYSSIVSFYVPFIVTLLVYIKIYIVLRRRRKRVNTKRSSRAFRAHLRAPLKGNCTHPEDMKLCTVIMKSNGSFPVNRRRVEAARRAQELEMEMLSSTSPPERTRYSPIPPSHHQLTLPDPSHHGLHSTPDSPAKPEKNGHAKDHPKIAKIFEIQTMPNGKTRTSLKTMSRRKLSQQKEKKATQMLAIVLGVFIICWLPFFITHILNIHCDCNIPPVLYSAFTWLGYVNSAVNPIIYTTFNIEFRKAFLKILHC
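Cells plated with tetracycline inducer and held overnight at 30 C; calcium dye loaded 30–90 min at room temperature; baseline taken, compound added and read 180 s; EC20 dopamine then added and read 180 s.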
D2 ag-1: agonists of human D2 dopamine receptor; HEK293 T-REx D2 cells, calcium flux agonist mode; P14416; activation, % at 2 µM; 340,000 compounds, 0.53% hits;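 active = activation over 3 SD above normal in the single-dose calcium agonist read, cut at about 30% in these data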; also: 0% is about no effect
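Tetracycline-induced HEK293 T-REx cells with force-coupled D2 receptor, plated overnight at 30 C, loaded with no-wash calcium dye. After a 10 s baseline, compound was pin-added and calcium flux read kinetically for 180 s; calcium rises flagged agonists.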
D2 ag-2: activates the human D2 dopamine receptor. 360,000 compounds, 0.084% hits. P14416. AID 624465. activation, % (test concentration not listed). DiscoveRx PathHunter D2 beta-arrestin, luminescence, 90 min; 100% = 57 uM dopamine signal; in the data active = activation above about 40%; inconclusive = between about 15% and that limit
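Agonist mode: compounds alone added to overnight-plated D2 PathHunter cells for 90 min at 37 C, with 57 uM final dopamine (EC100) defining full response. Beta-arrestin recruitment detected by chemiluminescent reagent, read after 1 h at ambient temperature.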
D2 PAM-2: positive allosteric modulators of human D2 dopamine receptor; P14416; 360,000 compounds, 0.23% hits; DiscoveRx D2 beta-arrestin cells, luminescence, 90 min; 100% = 57 uM dopamine signal; potentiation, % (concentration not given with the values); in the data active = potentiation above about 50%; inconclusive = mostly about 30% to 49%
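PathHunter D2 cells, attached overnight at 37 deg C, received compound in DMSO plus dopamine at EC20 (50 nM final) for 90 min at 37 deg C. Beta-arrestin recruitment was read as luminescence after 1 h with detection reagent at ambient temperature.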
D2 antagonist: D2 dopamine receptor (human) antagonism. HEK293 TREx D2 cells, calcium flux, dopamine EC80. P14416. 340,000 compounds, 2% hits. inhibition, % at 10 µM; in the data active = inhibition above about 30%; inactive = below that, where a call was filed; also: 0% is about no effect
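Calcium flux kinetic readout in an inducible HEK293 TREx D2 line plated overnight at 30 C. After 180 s compound exposure, an EC80 dopamine challenge follows with another 180 s kinetic read to detect antagonism.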
D3 ag: confirmation of human D3 dopamine receptor agonists, beta-arrestin; shares compounds with D2 ag-1; Potency, µM (top dose mostly 76.9 µM), for the others: at the highest dose activation, usual class: activators; 2,300 compounds, 4% hits; DiscoveRx D3 beta-arrestin cells, luminescence, 90 min; AID 720506;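 also: potency is read from the fitted curve at half-maximal effect; 100% = dopamine control response; nearly all actives have a fitted effect of over 70% in size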
D2 ag-3: activates human D2 dopamine receptor in D3 counterscreen | AID 720507 | DiscoveRx PathHunter D2 beta-arrestin, luminescence, 90 min; response scale: percent relative to full dopamine signal | 2,300 compounds, 5.9% hits | Potency, µM (series often up to 76.9 µM), without a hit: at the highest dose activation, actives largely listed as activators | shares compounds with D2 ag-1; also: potency is read from the fitted curve at half-maximal effect; % of control where 0% means no effect; nearly all actives have a fitted effect of over 70% in size
* = called active by the depositor; ? = inconclusive; / = no result shown. A selection: hits, their analogues and other compounds. The true share with any hit is near 2.4%. Unless noted, calls follow the shape of the dose curve; as a rule, active = well fitted activation curve with a large enough effect; inconclusive = small, poorly fitted or top-dose-only effect; inactive = flat fitted curve, though single readings scatter.

SMILES | D2 PAM-1 | D2 ag-1 | D2 ag-2 | D2 PAM-2 | D2 antagonist | D3 ag | D2 ag-3
CC(=O)c1ccc(NC(=O)CN2CCN(c3ccccc3)CC2)cc1 | -22.8 | 82.8* | ? | 11.6 | 36.7* | ? | ?
O=C(N[C@H](CO)[C@H](O)c1ccc([N+](=O)[O-])cc1)C(Cl)Cl | / | / | -4.9 | -9.0 | / | / | /
O=C(c1ccco1)N1CCN(Cc2ccc(Br)cc2)CC1 | -20.1 | 78.7* | 57.5* | ? | 79.7* | ? | 15.8µM*
COc1cccc(C(=O)NCCN2CCN(c3ccccc3)CC2)c1 | / | / | / | / | / | ? | 18.9%
Cc1ccc(Cc2nc3ccccc3nc2SCC(=O)N2CCN(c3ccccc3F)CC2)cc1 | -7.5 | / | / | / | / | / | /
CS(=O)(=O)NCC(c1ccco1)N1CCN(c2ccccc2)CC1 (stereo unspecified) | -3.3 | 16.4 | / | / | / | / | /
CC1(C)CC(=O)c2cc(C(=O)Nc3ccc(Cl)cc3)c(=O)[nH]c2C1 | 20.0 | -0.1 | / | / | / | / | /
CCc1cc(=O)n2c([nH]c3ccccc32)c1C#N | -11.2 | / | -2.9 | 0.7 | 25.4 | / | /
COc1ccccc1N1C(=O)CC(c2ccccc2)CC1=O | 12.5 | 1.5 | -3.6 | -12.9 | 4.8 | / | /
Cc1c(Cl)cccc1NS(=O)(=O)c1ccccc1 | / | / | -2.9 | -3.7 | / | / | /
CCC(=O)NCCSc1c[nH]c2ccccc12 | 5.7 | 0.0 | -1.2 | -15.2 | -11.3 | / | /
Cc1ccc2c(C)c(C(=O)N(Cc3ccc(Cl)cc3)C3CCS(=O)(=O)C3)oc2c1 (stereo unspecified) | 12.0 | -0.4 | / | / | / | / | /
Cc1ccc(C(c2sc3nc(-c4ccco4)nn3c2O)N2CCCCC2)cc1 (stereo unspecified) | -0.5 | 0.2 | / | / | / | / | /
COc1ccccc1NS(=O)(=O)c1ccc(N/N=C/C=C/c2ccccc2[N+](=O)[O-])c([N+](=O)[O-])c1 | -1.9 | -0.1 | 2.2 | -11.2 | -0.9 | / | /
COCCN=c1scc(-c2ccco2)n1/N=C/c1ccc(O)c(O)c1O | -30.0 | 67.6* | 69.8* | 88.4* | 76.9* | 35.5µM* | 35.5µM*
Cc1ccccc1CN1CCN(C(=O)c2ccco2)CC1 | -27.9 | 80.7* | 47.4* | 26.2 | 69.7* | ? | 20µM*
CC1(C)CC(=O)C2=C(C1)N1C(=C(C#N)C2c2ccc(Cl)cc2)N=C(N)c2ccccc21 (stereo unspecified) | -2.6 | -1.7 | -2.7 | -6.8 | -11.8 | / | /
COC(=O)c1cccc(NC(=O)CCc2cc(OC)c(OC)c(OC)c2)c1 | -0.3 | -0.7 | -0.6 | 6.7 | -6.8 | / | /
COc1ccc2ccccc2c1CN1CCN(C(=O)c2ccccc2)CC1 | -14.5 | 2.3 | -1.5 | -12.3 | -15.6 | / | /
Cc1ccc(O)c(NC(=O)CSc2n[nH]c(C)c2[N+](=O)[O-])c1 | / | / | 13.8 | 6.3 | / | / | /
O=C(O)CCC(=O)N1CCN(Cc2ccc3c(c2)OCO3)CC1 | 6.8 | 4.6 | -4.7 | 0.0 | 9.1 | / | /
C[C@H](CO)N1C[C@H](C)[C@@H](CN(C)S(=O)(=O)c2ccc(-n3cccn3)cc2)OCc2cnnn2CCCC1=O | / | / | -2.4 | 0.8 | / | / | /
COc1ccc(-c2cn3c(n2)sc2cc(C(=O)Nc4cc(Cl)ccc4C)ccc23)cc1 | -3.3 | -0.2 | / | / | / | / | /
COc1ccc(NC(=O)CCN2CCN(Cc3ccccc3)CC2)c(OC)c1 | -5.6 | 12.2 | 2.6 | -39.6 | 41.0* | 19.8% | 9.1%
COc1ccc2ccccc2c1/C=N/NC(=O)c1ccccc1F | 2.8 | 2.6 | -6.9 | -12.9 | -3.1 | / | /
S=C(NNc1ccc2ccccc2c1)NC1CCCCC1 | / | / | -3.0 | 16.6 | / | / | /
